Screening results as filed in PubChem.
An excerpt weighted towards active compounds, which were near 1.1% of everything screened.
AI-2 QS modul – Vibrio harveyi AI-2 quorum sensing modulators, primary screen, JMH597 strain, luminescence/OD600 ratio | Vibrio harveyi JMH597 AI-2 luminescence/OD600 ratio, 9 h; stronger effect = lower value; strain lacks LuxN and CqsS sensors; 0 = neutral-control median | activity change, % at 7.5 µM | 300,000 compounds, 0.4% hits; in the data active = activity change below about -75%, passing the limit was not always enough;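 note: luminescence divided by OD600 gain over 9 h not by final OD600 alone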
NTR1 ag – agonists of human NTR1, primary screen, imaging, U2OS cells, beta-arrestin-GFP, high content; Neurotensin receptor type 1 (Homo sapiens), P30989; NTR1-U2OS beta-arrestin-GFP spot imaging, agonist mode; activation, % at 20 µM; 330,000 compounds, 0.17% hits;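 active = activation at or above 40% of the spot to cytoplasm intensity ratio, with at least 20 cells analyzed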;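 note: 0% = DMSO without peptide and 100% = 100 nM NTR1 peptide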
Pemphigus Ab inh – inhibitors of pemphigus antibody binding to DSG3, primary screen, biochemical, bead-based, flow cytometry, scFv-GFP; binding (percent of control), % at 10 µM; AID 588358, 2011; Desmoglein-3 (Homo sapiens), P32926; 310,000 compounds, 0.48% hits; DSG3-coupled beads, scFv-anti-DSG3-GFP binding; stronger effect = lower value;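 active = binding more than 3 SD below its plate's average and above zero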
VLA-4 inh – inhibition in human VLA-4 binding assay, primary screen, VLA-4 allosteric modulator project, MLPCN library, flow cytometry, VLA-4 expressing cells. 330,000 compounds, 0.2% hits. ligand binding flow cytometry. inhibition, % (about 7 µM as worked out from the volumes in the protocol). Integrin alpha-4 (Homo sapiens), P13612; in the data active = inhibition above about 50%
Target sequence (P13612 whole entry, looked up): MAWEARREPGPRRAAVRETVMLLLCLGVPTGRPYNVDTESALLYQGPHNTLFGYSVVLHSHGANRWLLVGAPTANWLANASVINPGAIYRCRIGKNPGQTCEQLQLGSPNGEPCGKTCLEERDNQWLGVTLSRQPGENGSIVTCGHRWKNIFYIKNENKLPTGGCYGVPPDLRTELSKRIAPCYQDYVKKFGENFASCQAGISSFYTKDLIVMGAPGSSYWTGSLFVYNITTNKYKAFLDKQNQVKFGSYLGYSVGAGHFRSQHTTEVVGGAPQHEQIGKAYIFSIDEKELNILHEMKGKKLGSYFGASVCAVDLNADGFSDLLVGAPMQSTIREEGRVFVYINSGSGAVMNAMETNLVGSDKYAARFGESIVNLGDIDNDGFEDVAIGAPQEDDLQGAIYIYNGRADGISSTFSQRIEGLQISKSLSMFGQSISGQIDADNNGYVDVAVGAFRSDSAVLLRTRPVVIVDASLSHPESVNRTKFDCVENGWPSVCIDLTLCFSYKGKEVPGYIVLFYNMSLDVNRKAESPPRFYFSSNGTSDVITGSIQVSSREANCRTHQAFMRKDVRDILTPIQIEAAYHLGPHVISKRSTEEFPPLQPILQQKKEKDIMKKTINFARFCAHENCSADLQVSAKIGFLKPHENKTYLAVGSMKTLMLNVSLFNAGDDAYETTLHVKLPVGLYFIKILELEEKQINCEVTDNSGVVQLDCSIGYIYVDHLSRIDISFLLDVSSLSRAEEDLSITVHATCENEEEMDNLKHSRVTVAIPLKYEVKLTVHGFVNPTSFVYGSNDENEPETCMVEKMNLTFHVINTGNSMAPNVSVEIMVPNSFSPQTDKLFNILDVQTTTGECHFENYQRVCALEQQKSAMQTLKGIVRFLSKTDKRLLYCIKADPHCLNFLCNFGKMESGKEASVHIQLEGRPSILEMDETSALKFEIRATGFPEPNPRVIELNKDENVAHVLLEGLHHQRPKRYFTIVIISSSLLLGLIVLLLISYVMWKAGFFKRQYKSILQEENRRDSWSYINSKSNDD
An asterisk follows results filed as active; . = no result given.

SMILES | AI-2 QS modul | NTR1 ag | Pemphigus Ab inh | VLA-4 inh
NS(=O)(=O)c1ccc(NC(=O)CCc2ccccc2)cc1 | -2 | 0 | 107* | -5
Cc1nc(NS(=O)(=O)c2ccccc2)sc1NC(=O)Nc1ccccc1 | -1 | 1 | 28* | 11
O=C(Nc1cccc2ccccc12)c1ccc([N+](=O)[O-])o1 | -128* | 8 | 100 | 11
CCO[C@@H]1OC(C(=O)N2CCN(Cc3ccc4c(c3)OCO4)CC2)=C[C@H](C2CCCCC2)[C@H]1CCCO | 15 | -3 | 104 | -6
O=C1c2ccccc2C(=O)N1CCc1csc(NNc2nc(CCN3C(=O)c4ccccc4C3=O)cs2)n1 | 19 | 2 | 76* | 30
Cc1csc(NC(=O)C(NS(=O)(=O)c2ccc(Br)s2)c2ccccc2)n1 (stereo unspecified) | 9 | 1 | 86* | -7
CC(N=Cc1c(O)c2ccccc2oc1=O)C(=O)O (stereo unspecified) | -1 | -1 | 51* | 4
Cc1ccccc1CCNC(=O)c1ccc(Cl)c(S(=O)(=O)N2CC(C)OC(C)C2)c1 (stereo unspecified) | . | -3 | 99 | -33
COc1ccc(CCNC(=O)COC(=O)c2cc(Cl)nc(Cl)c2)cc1 | . | -1 | 101 | 21
COC(=O)c1cc(NC(=O)COC(=O)CCc2nc3ccccc3c(=O)[nH]2)cc(C(=O)OC)c1 | . | -1 | 65* | -5
CC(=O)NC(CCc1ccc(Cl)c(Cl)c1)c1cccc(O)c(=O)c1 (stereo unspecified) | . | . | 100 | .
O=C(Cn1cnc2ccccc2c1=O)c1ccc(OC(F)F)cc1 | -46 | -1 | 39* | -18
Cc1c(N)cccc1Cl | . | . | 105 | .
O=c1c(O)cccc2cc(O)c(O)c(O)c12 | 39 | 4 | 33* | 5
CC(C)CC1NC(=O)c2ccccc2-n2c1nc1ccc(Cl)cc1c2=O (stereo unspecified) | . | -2 | . | 12
O=S(=O)(c1cccs1)N1CCN(c2ccccn2)CC1 | 15 | 2 | 80* | -2
COc1ccc(-n2c(C)cc(/C=C3\SC(=S)N(Cc4ccco4)C3=O)c2C)cc1 | 13 | . | 108 | -361
CCOC(=O)C1CCN(C(=O)c2ccccc2)c2scc(-c3ccccc3)c2C1=O (stereo unspecified) | . | . | 105 | .
C[C@H]1NC(=O)[C@]2(C)[C@@H](c3ccccc3)[C@H]3COc4ccccc4[C@H]3N2C1=O | . | . | 108 | .
Cc1ccc(C(=O)OCC(=O)Nc2cccc(S(=O)(=O)NC3=NCCCCC3)c2)c(C)c1 | 35 | 2 | 74* | 8
COc1ccc(-n2c(SCC(=O)Nc3nccs3)nnc2-c2ccc(Cl)cc2)cc1 | . | . | -1.0* | .
CC(C)N1CCN(C(=O)c2ccc(NC(=O)c3ccc(Br)o3)cc2)CC1 | . | 22 | 68* | 14
COc1ccc(NC(=O)CN(C)CC(=O)Nc2ccc(N3CCOCC3)cc2)c([N+](=O)[O-])c1 | -5 | 1 | 67* | 2
COc1ccc(N2CCN(S(=O)(=O)c3ccc(OC)cc3)CC2)cc1 | 8 | -1 | 123 | 16
O=C(Nc1nnc(S(=O)(=O)N2CCCCCC2)s1)c1ccccc1F | 7 | 2 | 87 | 48
SMILES | AI-2 QS modul | NTR1 ag | Pemphigus Ab inh | VLA-4 inh
CCCCCCOC(=O)C[N+](C)(C)CCOC1CC2CCC1(C)C2(C)C (stereo unspecified) | 14 | 40* | 115 | 8
CCOC(=O)Cc1csc(-n2sc3ccccc3c2=O)n1 | 21 | 1 | 44* | 2
CC(C)(C)c1ccc(C(=O)c2c[nH]c(C(=O)NCCCN3CCOCC3)c2)cc1 | 42 | 2 | -3.8* | 4
O=C(COC(=O)c1ccccc1NCCO)NCC1CCCCC1 | . | 1 | 91 | -10
Cc1ccccc1CSc1nnnn1-c1ccc(C(N)=O)cc1 | 11 | 0 | 99 | -1
N#CCCn1cc(/C=C2\NC(=S)N(c3ccccc3)C2=O)c(-c2ccc(F)cc2)n1 | 30 | 8 | 1.1* | 2
O=C(Nc1ccc(Nc2ccccc2)cc1)c1ccc(F)cc1 | -88* | 6 | 95 | 15
CCCn1c(N2CCN(S(=O)(=O)Cc3ccccc3)CC2)nc2ccccc21 | -1 | -1 | 56* | 26
Cc1c(C(=O)N2CCC(C)CC2)oc2ccc3c(c12)C(O)CC1(CCCCC1)O3 (stereo unspecified) | 4 | 3 | 101 | 4
OCCOc1ccc(CN2CCN(CCCc3ccccc3)C(CCO)C2)cc1 (stereo unspecified) | 38 | 0 | 109 | 7
O=C(O)c1ccc(-n2ncc3c2/C(=C\c2cccc([N+](=O)[O-])c2)CC3)cc1 | . | . | 34* | .
CCOC(=O)CSc1ccc2nnc(-c3ccccc3)n2n1 | 16 | 2 | 104 | 17
COc1ccc(C(=O)NCc2nnc(SCC(=O)Nc3nc4ccccc4s3)o2)cc1 | 18 | -2 | 85* | -4
CCOC(=O)c1ccc(-c2ccc(/C=N/NC(=O)c3cncc(Br)c3)o2)cc1 | 49 | 9 | 75* | -10
CC1(C)CC(N2CCCC2)=CC(=[N+]2CCCC2)C1 | 12 | 0 | 94 | -4
Cc1cccc2sc(N(CCN3CCOCC3)C(=O)CCS(=O)(=O)c3ccccc3)nc12 | 28 | 6 | 104 | 3
COC(=O)CC1C(=O)NCCN1C(=O)c1oc2c(C)c(C)ccc2c1C (stereo unspecified) | . | . | 106 | .
Cc1cc2oc(C(=O)Nc3c(C)n(C)n(-c4ccccc4)c3=O)c(C)c2cc1C | 1 | -2 | 100 | 16
O=C(Nc1ccc(NC(=O)c2cccs2)cc1)c1cccs1 | 10 | 0 | 22* | 7
CCOC(=O)Nc1sc(NS(=O)(=O)c2ccccc2)nc1C | 9 | 0 | 99 | 34
Cc1ccc(CSc2ccc(-c3ccco3)nn2)cc1 | -86* | 0 | 115 | 6
C=C(C)CN=C1SC(C(=O)Nc2sc3c(c2C(=O)OC)CCC3)C(N)=C1C(N)=O (stereo unspecified) | 8 | 20 | 83 | -11
COc1ccc(C(c2c(O)nc(SC)n(C)c2=O)c2c(O)nc(SC)n(C)c2=O)cc1O | -89* | -2 | 98 | -9
COc1ccc(NS(=O)(=O)c2ccc3c(c2)NC(=O)CO3)cc1 | -81* | 0 | 92 | 9
COC(=O)C[C@@H]1C[C@H]2c3cc(NC(=O)Nc4ccccc4F)ccc3O[C@H]2[C@H](CO)O1 | . | . | 102 | .
Cc1ccc(NC(=O)C2CCN(C(=O)c3ccccc3C)CC2)cc1 | 9 | 2 | 106 | 33
Brc1ccc(-c2noc(COc3ccc4ccccc4c3)n2)o1 | 9 | 0 | 99 | 4
C[C@]12C=CC(=O)C=C1CC[C@@H]1[C@@H]2[C@@H](O)C[C@@]2(C)[C@H]1CC[C@]2(O)C(=O)COC(=O)CCC(=O)O | 21 | 7 | 117 | 15
